# Experiment: binders of probe aFGF2 on microarray, primary screen, stem cell growth factor project, biochemical, small-molecule microarray, fluorescence 635/667 (AID 1067);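 note: measures binding of biotinylated aFGF2 protein to printed compounds on slides; z-score merges feature fluorescence and signal-to-noise across triplicate slides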
# Details: higher = more signal
row,Structure (SMILES),composite z-score
1,O=C(O)[C@]1(CCS(=O)(=O)c2ccccc2)N=C(c2ccc(OCCCO)cc2)O[C@@H]1c1ccccc1,0.115
2,[N-]=[N+]=NCc1ccccc1C[C@]1(C(=O)NCCN2CCOCC2)COC(c2ccc(OCCCO)cc2)=N1,-0.0647
3,CC(C)C[C@@H]1NC(=O)[C@@H]2C[C@H](C(=O)NCc3ccc(F)cc3)[C@H](c3ccc(O)cc3)N2C1=O,-0.017
4,C=CCNC(=O)[C@H]1[C@@H]2C(=O)O[C@@H](c3ccccc3)[C@@H](c3ccccc3)N2[C@@H](c2ccc(O)cc2)[C@]12C(=O)N(C(=O)OCCOC)c1ccc(C#CC3(O)CCCCCC3)cc12,0.0789
5,COCCOC(=O)N1C(=O)[C@@]2(c3cc(C#CCC(C(=O)OC)C(=O)OC)ccc31)[C@H](C(=O)N1CCCCCCC1)[C@H]1C(=O)O[C@H](c3ccccc3)[C@H](c3ccccc3)N1[C@@H]2c1ccc(O)cc1,0.146
6,O=[N+]([O-])c1ccc(C[n+]2ccc(-c3ccc(CO)cc3)cc2)o1,-0.0266
7,CN1C(=O)C2C=CC(C(O)COCc3ccccc3)N(Nc3ccccc3)C2C1=O (configuration not stated),0.308
8,COC(=O)[C@@]1(Cc2ccc(OC)cc2)[C@H]2c3cc(C(=O)N4CCCC4)n(CCc4ccc(O)c(OC)c4)c3C[C@H]2CN1C(=O)c1ccccc1,0.0331
9,C=C(CCCC)/C(=C/C[C@H](OC(=O)c1ccncc1)c1ccc(CO)o1)c1cc(C(=O)OC)ccc1OC,-0.116
10,C[C@@H]1ON(c2ccccc2)[C@H](c2ccccc2)[C@H]1C(=O)N1C(=O)OC[C@H]1Cc1ccccc1,-0.127

# Experiment: binders of probe aFGF10 on microarray, primary screen, stem cell growth factor project, biochemical, small-molecule microarray, fluorescence 635/667 (AID 1071);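 note: score merges 667 nm spot intensity and signal to noise from triplicate slides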
# Details: higher = more signal
row,Structure (SMILES),composite z-score
1,COC(=O)c1ccc(OC)c(/C=C\CC(CCc2ccccc2)OC(C)=O)c1 (configuration not stated),-0.672
2,C[N+](C)(C)CCCC[C@@H]1NC(=O)[C@H]2C[C@@H](C(=O)NCCCCCCN)[C@@H](c3cccc(OCCO)c3)N2C1=O,0.765
3,C/C=C/[C@@H](CCn1cc([C@H](O)c2ccccc2)nn1)[Si](C)(C)c1ccc(OC)cc1,-0.135
4,CCCCCCCCCCC(O)C1C=CC2C(=O)NC(=O)C2N1Nc1ccccn1 (configuration not stated),-0.417
5,COC(=O)[C@@]1(Cc2ccc(F)cc2)[C@H]2c3cc(C(=O)N(C)C)n(CCSCCO)c3C[C@H]2CN1C(=O)c1ccccc1,0.487
6,CC1CC/C=C\[C@H]2OC34C=CCN(Cc5ccccc5)C(=O)[C@H]3N(CCO)C(=O)[C@@H]4C2C(=O)O1 (some centres not stated),1.1
7,C=C(COC)C(=O)CC[C@H](OC(=O)c1ccccc1-c1ccccc1C(=O)O)c1ccc(OCCO)cc1,0.512
8,C=CCC(OC(C)=O)[C@@H]1[C@@H](N(Cc2cc3ccccc3o2)C(=O)Cc2ccc(OC)cc2)c2cc(OCCCO)ccc2N1C(=O)c1ccc(-c2ccccc2)cc1 (some centres not stated),-0.204
9,CC1CC/C=C\[C@H]2OC34C=CCN(c5ccc(Cl)cc5)C(=O)[C@H]3N(C(CO)C(C)C)C(=O)[C@]4(C)C2C(=O)O1 (some centres not stated),-0.38
10,O=C1O[C@@H](c2ccccc2)[C@@H](c2ccccc2)N2[C@@H](c3ccc(O)cc3)[C@]3(C(=O)Nc4ccc(C#CC5(O)CCCCCC5)cc43)[C@@H](C(=O)N3CCN(c4ncccn4)CC3)[C@H]12,0.349
11,CC[C@@H]1[C@@H]2C3C(=O)N(CC)C(=O)C3CC(=O)[C@@H]2[C@H](c2ccc(C)cc2)N1S(=O)(=O)c1ccc(C)cc1 (some centres not stated),0.383
12,COCCOC(=O)N1C(=O)[C@@]2(c3cc(C#CCCO)ccc31)[C@H](C(=O)NC[C@H](O)c1ccccc1)[C@H]1C(=O)O[C@H](c3ccccc3)[C@H](c3ccccc3)N1[C@@H]2c1ccccc1OCCO,0.486
13,C=CCOC(=O)[C@@H]1[C@H]2C(=O)O[C@H](c3ccccc3)[C@H](c3ccccc3)N2[C@H](c2ccc(OCCOC(=O)[C@@H]3C[C@@H]4C(=O)N[C@@H](CCCCNC(C)=O)C(=O)N4[C@@H]3c3ccc(O)cc3)cc2)[C@@]12C(=O)Nc1ccc(I)cc12,0.722
14,CC(C)CCC[C@@H](C)[C@H]1CC[C@@]2(C)C3=C(CC[C@]12C)[C@@]1(C)CC[C@H](OC(=O)c2ccc(N)cc2)C(C)(C)C1CC3 (some centres not stated),0.448
15,CCCN1C(=O)[C@@H]2Cc3c([nH]c4ccccc34)[C@@H](c3cccc(O)c3)N2C1=O,0.428
16,C=CCN1C(=O)[C@@]2(O[C@@H](CCn3cc([C@H](O)c4ccccc4)nn3)[C@H]([Si](C)(C)c3ccc(OC)cc3)[C@H]2C)c2cc(NC(=O)c3ccc(OC)cc3)ccc21,0.0737
17,COc1ccc([Si](C)(C)[C@@H]2[C@@H](CC(=O)N(CCO)Cc3ccccc3)O[C@]3(C(=O)N(Cc4ccc(N5CCOC5=O)cc4)c4ccccc43)[C@H]2C)cc1,0.222

# Source: PubChem BioAssay
